Test results published in paper PMC4552634, “A New Set of Chemical Starting Points with Plasmodium falciparum Transmission-Blocking Potential for Antimalarial Drug Discovery” (PLoS ONE, 2015).
About 3,200 (25%) of roughly 13,000 compounds showed an effect of 50% or more. The list shows a part of the results.

The compounds below were run on P. falciparum stage V gametocytes. Settings: 48 h, 5 µM; inhibitor.
Design: BacTiter-Glo ATP luminescence viability of purified stage V gametocytes in 384-well plates, per cent inhibition versus DMSO

| Compound | % Inhibition |
| --- | --- |
| Cc1ccccc1C1CCN(C2CCC(NC(=O)/C=C/c3ccc(C#N)cc3)CC2)CC1 (stereo not shown) [TCMDC-133527] | -65.01% |
| Clc1cccc(CNc2nc(NCCc3cnc[nH]3)nc(NC3CCCCC3)n2)c1 [TCMDC-139735] | 0.07512% |
| Fc1ccc(-c2csc3ncnc(Cl)c23)cc1 [TCMDC-125317] | 5.052% |
| CC(C)CNCc1ccc(-c2cccc(CN(CCCN3CCN(C)CC3)C(=O)/C=C/c3ccccc3)c2)cc1 [TCMDC-140542] | 91.48% |
| O=S(=O)(c1ccc(OCc2ccc(Cl)cc2)cc1)c1cc2c(cc1OCc1ccccc1)CCN(CC1CC1)CC2 [TCMDC-134410] | 0.8378% |
| COc1ccc(CN2CCC2=O)c(OC)c1 [TCMDC-132118] | 45.15% |
| COc1ccc2c(c1)CC(NCc1ccc(-c3ccc4nc[nH]c4c3)cc1)C2 (stereo not shown) [TCMDC-133483] | 36.76% |
| COc1ccc(CNCC(C)(C)c2nc(-c3ccc(Cl)c(O)c3)c(-c3ccncc3)[nH]2)cc1 [TCMDC-140538] | -60.58% |
| CC1(C)N=C(NC(=O)c2ccc([N+](=O)[O-])cc2)N=C(N)N1OCc1ccc2ccccc2c1 [TCMDC-131580] | 48.26% |
| O=C(Nc1ccc(Oc2ccccc2)cc1)N(Cc1ccc(-c2cccc(CN3CCNCC3)c2)cc1)C1CCN(Cc2ccccc2)CC1 [TCMDC-139637] | 111.2% |
| N#Cc1ccc(N2CCN(Cc3cccc(-c4cccc(-c5nc6cc(C(F)(F)F)ccc6[nH]5)c4)c3)CC2)nc1.O=C(O)C(F)(F)F [TCMDC-133117] | -5.62% |
| C[C@H](NC(=O)c1c(CN2CCC(NC(=O)CC(C)(C)C)CC2)c(-c2cccs2)nc2ccccc12)C1CCCCC1 [TCMDC-141792] | 25.58% |
| Cc1nc2c(c(O)c1Cl)-c1ccc(Oc3cccc(C(F)(F)F)c3)cc1C2=O [TCMDC-136021] | 8.301% |
| O=C(NCc1ccc(Cl)c(Cl)c1)c1ccc(C2CCCN(Cc3ccc4nc[nH]c4c3)C2)cc1 (stereo not shown) [TCMDC-133068] | 0.7535% |
| O=C(c1csc(-c2cccnc2)n1)N1CCc2cc3nccc(N4CCN5CCC[C@H]5C4)c3cc21 [TCMDC-140044] | 44.75% |
| O=C(Nc1ccsc1)Nc1cccc(-c2cccc(-c3nc4ccc(F)cc4[nH]3)c2)c1 [TCMDC-133216] | -18.7% |
| CCn1c(Sc2ccc(C#N)c([N+](=O)[O-])c2)nnc1-c1cccc(Cl)c1 [TCMDC-135592] | 10.47% |
| CC(C)(C)c1ccc(Cn2nc(C(=O)N3CCN(C(=O)C4CCCO4)CC3)c3ccccc32)cc1 (stereo not drawn) [TCMDC-134381] | -2.653% |
| COc1cccc2c1CCN(CCN1CCC(CNC(=O)c3ccc(-c4ccc(C#N)cc4)cc3)CC1)C2 [TCMDC-134140] | 16.45% |
| CC(C)NCc1ccc(OCc2cccc(COc3ccc(CNC(C)C)cc3I)c2)c(I)c1 [TCMDC-137259] | 114.3% |
| CS(=O)(=O)Cc1ccc(Nc2nccc(NC3CCN(c4nccc(C(F)(F)F)n4)CC3)n2)cc1 [TCMDC-134397] | 7.117% |
| O=C(Nc1ccc(OC2CCN(Cc3ccc(F)cc3)CC2)cc1)c1cccs1 [TCMDC-133741] | 27.9% |

| Compound | % Inhibition |
| --- | --- |
| CN(C)CCN(C)Cc1ccc(-c2ccc(NC(=O)c3ccc(Cl)cc3)cc2)cc1 [TCMDC-132587] | -35.6% |
| N#Cc1ccc(Sc2nnc(-c3ccccc3Cl)n2CC2CCCCC2)cc1[N+](=O)[O-] [TCMDC-135616] | 15.71% |
| N=C(N)c1ccc(Oc2ccc(C(=N)N)cc2)cc1 [TCMDC-124287] | 24.59% |
| Cc1cc2c(cc1C(F)(F)F)N(C(=O)Nc1cc(C(=O)NC3CCN(Cc4ccccc4)C3)cc(C(F)(F)F)c1)CC2 (stereo not shown) [TCMDC-139921] | 12.41% |
| Cc1nc(-c2cccc(Nc3nccc(NCC(O)c4ccccc4C)n3)c2)cs1 (stereo not drawn) [TCMDC-136567] | -8.142% |
| CCOc1cc(Cl)c(C(C)NC(=O)c2ccccc2)cc1OCC (stereo not shown) [TCMDC-123744] | 73.45% |
| CS(=O)(=O)CCNCc1ccc(-c2ccc3c(Nc4ccc(Cl)cc4F)ccnc3c2)o1 [TCMDC-138445] | 0.4033% |
| COc1ccccc1C1CN(CCNC(=O)c2ncc(C)[nH]2)Cc2ccccc2O1 (stereo not drawn) [TCMDC-124657] | -1.409% |
| Cc1cccc2nc(-c3ccc(-c4ccc(NC(=O)CN5CCN(C)CC5)cc4)s3)[nH]c12 [TCMDC-136987] | -6.57% |
| COc1c(C2CCN(CCCCNC(=O)C=Cc3cc4cc(Cl)ccc4o3)CC2)ccc2c1CCCC2 [TCMDC-135062] | -50.69% |
| CC(Cc1ccc(OCCCCOc2ccccc2)cc1)NCCc1ccccc1Cl (stereo not shown) [TCMDC-140019] | 97.11% |
| COc1ccc(N2CCN(CCc3ccc(NC(=O)c4ccc([N+](=O)[O-])cc4)cc3)CC2)c(OC)c1 [TCMDC-138185] | -26.83% |
| Cc1cccc(Nc2nccc(NCC(O)c3ccc(C(F)(F)F)cc3)n2)c1 (stereo not shown) [TCMDC-136592] | -12.82% |
| NC1=NCN(OCc2ccc(Cl)c(Cl)c2)C(N)=N1 [TCMDC-131661] | 6.901% |
| CN(C)CCCN1CCN(C(=O)c2cccc(-c3noc(C(F)(F)F)n3)c2)CC1 [TCMDC-132384] | -19.31% |
| O=C(NCC1CCC(C(=O)NC2CCCc3ccccc32)CC1)c1ccc(O)c(-c2ccc(Cl)c(Cl)c2)c1 (stereo not shown) [TCMDC-140891] | 17.3% |
| Cc1cc(N2CCCN(CC3CCCCC3)CC2)nc(Nc2ccc(Br)cc2)n1 [TCMDC-137133] | -10.88% |
| Cc1cc(OCCCN2CCCC2)ccc1NC(=O)COc1ccc(Cl)cc1C(=O)c1cc(C#N)cc(C(F)(F)F)c1 [TCMDC-138904] | 58.86% |
| Clc1cc(Nc2ncnc3sc(C#Cc4ncc[nH]4)cc23)ccc1OCc1ccccn1 [TCMDC-135429] | -6.463% |
| OCCN1CCN(Cc2ccc(-c3cccc(-c4nc5ccc(C(F)(F)F)cc5[nH]4)c3)cc2)CC1 [TCMDC-133024] | 24.38% |
| COc1ccc(Cl)cc1NC(=O)Nc1ccnc2ccccc12 [TCMDC-139457] | 13.69% |
| CCCCCN1CCC(NS(=O)(=O)c2ccc(C(=O)Nc3cccc(C(F)(F)F)c3)cc2)C1 (stereo not shown) [TCMDC-132771] | 83.46% |

| Compound | % Inhibition |
| --- | --- |
| COc1cc2nc(N3CCN(c4nc(N)c5cc(OC)c(OC)cc5n4)CC3)nc(N)c2cc1OC [TCMDC-123865] | 116.7% |
| COc1ccc(-c2cnc(NCc3ccccc3)nc2)cc1CNC1CCN(C)CC1 [TCMDC-134121] | 34.84% |
| Cc1noc(C)c1C(=O)N1CCc2cc3nccc(N4CCN5CCC[C@H]5C4)c3cc21 [TCMDC-140041] | -37.7% |
| COc1ccc(-c2ccc(NC(=O)c3cccc(C#N)c3)cc2)cc1CN(C)C [TCMDC-133333] | 10.09% |
| COc1cc(NC(=O)Nc2ccc([N+](=O)[O-])cc2OC)c(OC)cc1Cl [TCMDC-124366] | 14.63% |
| Fc1ccc2nc(-c3cccc(-c4ccc(CN5CCN(c6cnccn6)CC5)cc4)c3)[nH]c2c1 [TCMDC-132679] | 21.91% |
| N#Cc1ccc(NC(=O)NC2CCN(CCCCCNC(=O)/C=C/c3ccc(Cl)c(Cl)c3)CC2)cc1 [TCMDC-135705] | -23.68% |
| COc1ccc(CCn2c(C3CCCCC3)nc3oc4ccccc4c(=O)c3c2=O)cc1 [TCMDC-125003] | 26.12% |
| CCN(CC)CCN(Cc1ccc(-c2ccc(C(F)(F)F)cc2)cc1)C(=O)c1ccc(-c2ccc(NC(=O)OC)cc2C)cc1 [TCMDC-141558] | 93.92% |
| Cc1cnc(C(=O)Nc2cccc(-c3cccc(-c4nc5c(C)cccc5[nH]4)c3)c2)cn1 [TCMDC-137030] | -21.98% |
| CC(=O)Nc1csc(-c2cnc(/C=C(\C)C[C@@H]3OC[C@H](C[C@@H]4O[C@H]4[C@@H](C)[C@H](C)O)[C@@H](O)[C@H]3O)o2)c1 [TCMDC-131575] | 0.669% |
| COc1cccc(C(=O)NC(c2ccccc2OC)c2cc(Cl)c3cccnc3c2O)c1 (stereo not drawn) [TCMDC-125612] | 79.98% |
| COc1ccc(NC(=O)CCNc2cc(C)nc(Nc3ccccc3)n2)cc1 [TCMDC-134731] | 16.78% |
| FC(F)(F)c1ccc2nc(-c3ccc(-c4cccc(CN5CCN(c6ccncc6)CC5)c4)cc3)[nH]c2c1 [TCMDC-132916] | 2.402% |
| COc1ccc2c(c1)S(=O)(=O)N=C(N1CCCC1c1ccc(Cl)c(Cl)c1)N2C (stereo not shown) [TCMDC-134209] | 3.235% |
| CCOc1ccc2nc(C)cc(NN=Cc3cccc(F)c3)c2c1 [TCMDC-142093] | 73.55% |
| COc1ccc2nccc([C@@H](O)CN3CCC(NC[C@H](Cc4ccccc4)NC(=O)OC(C)(C)C)CC3)c2c1 [TCMDC-140729] | 28.25% |
| NC(N)=NN=Cc1ccc2c(ccc3ccccc32)c1 [TCMDC-137912] | 86.91% |
| CCCCCN=C(N)c1ccc(OCCCCCOc2ccc(C(N)=NCCCCC)cc2)cc1 [TCMDC-137620] | 63.24% |
| O=C(Nc1cc(F)cc(F)c1)N1CCOC(CCN2CCC3(CCc4ccccc43)CC2)(c2ccc(Cl)c(Cl)c2)C1 (stereo not drawn) [TCMDC-135331] | -8.718% |
